miR-122 inh – activators of miR-122 sensor in Huh7 cells; hit rate 0.14% among 340,000; Huh7 psiCHECK-miR122 Renilla luciferase sensor, 48 h; AID 623901; activation, % at 12.5 µM;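 active = mean activation of 30% or more, with every replicate also reaching 30%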;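 note: 0% = median of neutral control wells and 100% = median of positive control wells; higher luciferase signal means stronger suppression of miR-122 activity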
The depositor's hits bear a star. This excerpt belongs to a sample that is enriched for hits.

SMILES | miR-122 inh
CC(C)C#Cc1cnc2c(c1)C(=O)N([C@H](C)CO)C[C@@H](C)[C@H](CN(C)C(=O)c1ccccc1)O2 | 1
C[C@H](CO)N1C[C@H](C)[C@H](CN(C)Cc2ccccn2)Oc2cc(-c3cccnc3)ccc2S1(=O)=O | 8
C[C@@H]1CN([C@H](C)CO)C(=O)c2cc(C#Cc3cccc(F)c3)cnc2O[C@H]1CN(C)C(=O)C1CC1 | -4
COc1cccc(C#Cc2ccc3c(c2)O[C@H](CN(C)S(=O)(=O)c2ccccc2F)[C@H](C)CN([C@@H](C)CO)S3(=O)=O)c1 | -15
C[C@@H]1CN([C@H](C)CO)C(=O)c2cc(-c3ccc(C#N)cc3)cnc2O[C@@H]1CN(C)CC1CCOCC1 | 4
C[C@H](CO)N1C[C@H](C)[C@H](CN(C)C)Oc2ncc(C#CC3CC3)cc2C1=O | 0
C/C=C/c1ccc2c(c1)O[C@H](CN(C)C(=O)c1cnccn1)[C@H](C)CN([C@@H](C)CO)S2(=O)=O | 44*
COc1cccc(-c2cnc3c(c2)C(=O)N([C@@H](C)CO)C[C@H](C)[C@@H](CN(C)C(=O)CC2CC2)O3)c1 | -15
C[C@H](CO)N1C[C@H](C)[C@@H](CN(C)C(=O)C2CC2)Oc2cc(C#Cc3cccnc3)ccc2S1(=O)=O | -17
C[C@H](CO)N1C[C@H](C)[C@@H](CN(C)C(=O)Nc2cc(F)ccc2F)Oc2cc(-c3ccc(C#N)cc3)ccc2S1(=O)=O | -44
CCCNC(=O)N(C)C[C@@H]1Oc2cc(-c3ccccc3)ccc2S(=O)(=O)N([C@H](C)CO)C[C@@H]1C | -6
C[C@@H]1CN([C@@H](C)CO)S(=O)(=O)c2ccc(-c3ccccc3)cc2O[C@@H]1CN(C)Cc1cncnc1 | 1
C[C@@H]1CN([C@@H](C)CO)S(=O)(=O)c2ccc(-c3ccccc3)cc2O[C@H]1CN(C)Cc1cncnc1 | -1
CN(C)CCNc1nc2sc3c(c2c(=O)n1CCc1ccccc1)CCCCC3 | 32*
C[C@H](CO)N1C[C@H](C)[C@@H](CN(C)Cc2ccc(-c3ccccc3)cc2)Oc2ccc(NC(=O)Cc3ccccc3)cc2CC1=O | 35*
COCC#Cc1cnc2c(c1)C(=O)N([C@H](C)CO)C[C@H](C)[C@@H](CN(C)C(=O)Cc1ccccc1)O2 | -6
Cc1noc(C)c1NC(=O)N(C)C[C@@H]1Oc2cc(C#CCC(C)C)ccc2S(=O)(=O)N([C@@H](C)CO)C[C@@H]1C | 4
COCC(=O)N(C)C[C@H]1Oc2cc(C#CC3CC3)ccc2S(=O)(=O)N([C@H](C)CO)C[C@H]1C | 10
C[C@H](CO)N1C[C@H](C)[C@H](CN(C)S(=O)(=O)c2cccc(F)c2)Oc2ncc(C#CC3(O)CCCC3)cc2C1=O | 7
C[C@H]1CN([C@@H](C)CO)C(=O)c2cc(-c3ccc(F)cc3)cnc2O[C@@H]1CN(C)C(=O)c1cccnc1 | 10
C[C@H]1CN([C@@H](C)CO)S(=O)(=O)c2ccc(C#Cc3ccncc3)cc2O[C@@H]1CN(C)C(=O)c1ccncc1 | -18
C[C@H]1CN([C@@H](C)CO)C(=O)c2cc(-c3ccc(C#N)cc3)cnc2O[C@H]1CN(C)C(=O)Nc1ccc(C(F)(F)F)cc1 | 37*
CCOC(=O)c1ccc(NC(=O)c2ccc(CN3CCOCC3)cc2)cc1 | 38*
C[C@H](CO)N1C[C@H](C)[C@H](CN(C)Cc2ccc(C(=O)Nc3ccccc3N)cc2)Oc2ccc(NS(=O)(=O)c3ccc(F)cc3)cc2CC1=O | -162
CC(C)CC#Cc1ccc2c(c1)O[C@H](CN(C)C(=O)NC1CCCC1)[C@H](C)CN([C@H](C)CO)S2(=O)=O | -4
SMILES | miR-122 inh
C[C@H](CO)N1C[C@H](C)[C@@H](CN(C)Cc2ccc3c(c2)OCO3)Oc2c(NC(=O)NC3CCCCC3)cccc2C1=O | -95
N#Cc1cccc(NC(=O)Nc2cccs2)c1 | 36*
COc1ccc(C(=O)Nc2ccc3c(c2)OC[C@@H](C)N(C)C[C@H](C)[C@H](OC)CN(C)C3=O)cc1 | -5
COCC(=O)Nc1ccc2c(c1)C(=O)N(C)[C@@H]1CC[C@@H](CC(=O)NC3Cc4ccccc4C3)O[C@@H]1CO2 | 37*
C[C@@H](O)C#Cc1ccc2c(c1)O[C@H](CN(C)C(=O)Cc1ccccn1)[C@@H](C)CN([C@@H](C)CO)S2(=O)=O | -4
CCCNC(=O)N(C)C[C@H]1Oc2cc(Br)ccc2S(=O)(=O)N([C@@H](C)CO)C[C@H]1C | 2
C[C@H]1CN([C@@H](C)CO)C(=O)c2cc(-c3cccc(C#N)c3)cnc2O[C@@H]1CN(C)C | -1
C[C@@H]1CN([C@@H](C)CO)C(=O)c2cc(C#CC3(O)CCCC3)cnc2O[C@H]1CN(C)C(=O)Cc1ccccc1 | -4
COc1cccc(C#Cc2ccc3c(c2)O[C@@H](CN(C)C(=O)CN2CCOCC2)[C@H](C)CN([C@H](C)CO)S3(=O)=O)c1 | -7
C[C@H]1CN([C@@H](C)CO)C(=O)c2cccc(NC(=O)C3CCCCC3)c2O[C@@H]1CN(C)Cc1ccc(C(=O)Nc2ccccc2N)cc1 | -13
C[C@H]1CN([C@@H](C)CO)S(=O)(=O)c2ccc(C#Cc3ccccc3F)cc2O[C@H]1CN(C)C(=O)Cc1ccccc1 | -1
CCCC#Cc1ccc2c(c1)O[C@H](CN(C)C(=O)CC)[C@@H](C)CN([C@@H](C)CO)S2(=O)=O | -34
CC(=O)Nc1ccc2c(c1)C(=O)N(C)[C@@H]1CC[C@@H](CC(=O)NCc3ccc(Cl)cc3)O[C@H]1CO2 | 68*
CCS(=O)(=O)Nc1ccc2c(c1)C(=O)N(C)C[C@@H](OC)[C@H](C)CN[C@@H](C)CO2 | -1
